miR-122 inh: miR-122 suppressors via Renilla sensor increase, primary screen, cell-based, Huh7 psiCHECK-miR122, Renilla luciferase, single point. 48 h. activation, % at 12.5 µM. 340,000 compounds, 0.14% hits;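 active = mean activation of 30% or more, with every replicate also reaching 30%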;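 note: higher luciferase signal means stronger suppression of miR-122 activity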
Each line names hits and unclear results; the compound was inactive in the other large screens. Many of the other results were omitted from the sample, so hits are more common in it than they were.

COc1cccc(-c2cnc3c(c2)C(=O)N([C@H](C)CO)C[C@@H](C)[C@@H](CN(C)CC2CCOCC2)O3)c1	none
COc1ccccc1-c1cnc2c(c1)C(=O)N([C@H](C)CO)C[C@@H](C)[C@H](CN(C)Cc1ccccc1)O2	none
C[C@@H]1CN([C@H](C)CO)S(=O)(=O)c2ccc(-c3cncnc3)cc2O[C@H]1CN(C)Cc1ccccc1	none
C[C@@H]1CN([C@@H](C)CO)S(=O)(=O)c2ccc(C#CCN(C)C)cc2O[C@@H]1CN(C)C(=O)CN(C)C	none
C[C@H](CO)N1C[C@H](C)[C@H](CN(C)C(=O)Nc2ccccc2)Oc2ncc(C#Cc3ccc(F)cc3)cc2C1=O	none
C[C@@H]1CN([C@@H](C)CO)S(=O)(=O)c2ccc(-c3ccc(C(=O)N(C)C)cc3)cc2O[C@@H]1CN(C)C(=O)C1CCOCC1	none
C[C@H](CO)N1C[C@H](C)[C@H](CN(C)C(=O)NC2CCCCC2)Oc2ncc(-c3ccccc3F)cc2C1=O	none
COCC#Cc1cnc2c(c1)C(=O)N([C@@H](C)CO)C[C@H](C)[C@H](CN(C)C(=O)Nc1c(C)noc1C)O2	none
CCCNC(=O)Nc1ccc2c(c1)OC[C@H](C)N(C)C[C@H](C)[C@@H](OC)CN(C)C2=O	none
C[C@@H](O)C#Cc1ccc2c(c1)O[C@@H](CN(C)C(=O)Cc1ccccn1)[C@@H](C)CN([C@@H](C)CO)S2(=O)=O	none
C[C@H](CO)N1C[C@H](C)[C@@H](CN(C)C(=O)NC2CCCCC2)Oc2ncc(-c3ccccc3F)cc2C1=O	none
C[C@H]1CN([C@@H](C)CO)C(=O)c2cc(C#CC3CC3)cnc2O[C@@H]1CN(C)Cc1ccncc1	none
C[C@H](CO)N1C[C@H](C)[C@@H](CN(C)C(=O)c2cccnc2)Oc2ncc(-c3ccc(C(=O)N(C)C)cc3)cc2C1=O	none
C[C@@H]1CN([C@@H](C)CO)S(=O)(=O)c2ccc(-c3ccccc3F)cc2O[C@@H]1CN(C)Cc1cccnc1	miR-122 inh 49.0
C[C@@H]1CN([C@H](C)CO)S(=O)(=O)c2ccc(/C=C/c3ccccc3)cc2O[C@H]1CN(C)C(=O)c1cccnc1	none
O=C(Nc1ccc(CN2CCOCC2)cc1)c1ccc(-c2ccc(Cl)cc2Cl)o1	miR-122 inh 33.8
C[C@@H]1CN([C@H](C)CO)S(=O)(=O)c2ccc(-c3ccccc3)cc2O[C@@H]1CN(C)C(=O)c1ccc2c(c1)OCO2	miR-122 inh 36
COc1ccc(S(=O)(=O)N(C)C[C@H]2Oc3cc(C#CC4CC4)ccc3S(=O)(=O)N([C@H](C)CO)C[C@H]2C)cc1	none
COc1ccc(-c2ccc3c(c2)O[C@H](CN(C)C(=O)Nc2ccccc2F)[C@H](C)CN([C@@H](C)CO)S3(=O)=O)cc1	miR-122 inh 31.8
COc1ccc(S(=O)(=O)N(C)C[C@H]2Oc3cc(-c4ccccc4OC)ccc3S(=O)(=O)N([C@H](C)CO)C[C@H]2C)cc1	none
C[C@H]1CN([C@@H](C)CO)C(=O)c2cc(-c3ccc(C#N)cc3)cnc2O[C@H]1CN(C)C(=O)Nc1ccc(C(F)(F)F)cc1	miR-122 inh 37.0
Cc1cc(C)cc(NC(=O)c2ccc(CSc3nnc(C)s3)cc2)c1	miR-122 inh 33.9
C[C@H](CO)N1C[C@H](C)[C@H](CN(C)Cc2cccnc2)Oc2cc(-c3ccccc3)ccc2S1(=O)=O	none
CC(C)NC(=O)N(C)C[C@H]1Oc2cc(C3=CCCCC3)ccc2S(=O)(=O)N([C@H](C)CO)C[C@@H]1C	none
COc1ccc(C(C)(C)C)cc1NS(=O)(=O)c1cccc2cccnc12	none
Cc1cc(C(=O)N/N=C/c2cc(Br)ccc2OC(=O)c2ccccc2)n[nH]1	miR-122 inh 32.5
COc1cccc(-c2cnc3c(c2)C(=O)N([C@@H](C)CO)C[C@@H](C)[C@@H](CN(C)C(=O)Nc2ccccc2F)O3)c1	none
COc1ccc(CN(C)C[C@@H]2OCCCC[C@H](C)Oc3ccc(NC(=O)Nc4ccc(C(F)(F)F)cc4)cc3C(=O)N([C@H](C)CO)C[C@@H]2C)cc1	miR-122 inh 31
OC(CNCCC1C=Nc2ccccc21)Cn1c2ccc(Cl)cc2c2cc(Cl)ccc21 (stereo not drawn)	miR-122 inh 55.1
COc1cccc(NC(=O)N(C)C[C@@H]2Oc3ncc(C#Cc4ccccc4)cc3C(=O)N([C@H](C)CO)C[C@H]2C)c1	none
CCCN1C[C@@H](C)[C@H](OC)CN(C)C(=O)c2ccc(NC(=O)COC)cc2OC[C@@H]1C	none
CC(C)CC#Cc1cnc2c(c1)C(=O)N([C@@H](C)CO)C[C@H](C)[C@@H](CN(C)C(=O)Nc1cccc(F)c1)O2	none
Cc1ccc(-c2cnc3c(c2)C(=O)N([C@@H](C)CO)C[C@H](C)[C@@H](CN(C)C(=O)c2ccncc2)O3)cc1	none
COc1ccc(-c2ccc3c(c2)O[C@H](CN(C)C(=O)c2ccccc2F)[C@H](C)CN([C@@H](C)CO)S3(=O)=O)cc1	none
C[C@@H]1CN([C@H](C)CO)C(=O)c2cc(-c3ccc(C#N)cc3)cnc2O[C@H]1CN(C)CC1CCOCC1	none
C[C@H]1CN([C@@H](C)CO)C(=O)c2cc(-c3cncnc3)cnc2O[C@H]1CN(C)Cc1ccccc1	none
CCCCNc1cc(C)nc(NCc2ccccc2)n1	miR-122 inh 41.0
COCC#Cc1ccc2c(c1)O[C@@H](CN(C)Cc1cncnc1)[C@@H](C)CN([C@@H](C)CO)S2(=O)=O	none
C[C@@H]1CN([C@H](C)CO)S(=O)(=O)c2ccc(-c3ccc(C(=O)N(C)C)cc3)cc2O[C@@H]1CN(C)C	none
CC(C)NC(=O)N(C)C[C@@H]1Oc2ncc(C3=CCCCC3)cc2C(=O)N([C@H](C)CO)C[C@H]1C	none
C[C@H]1CN([C@@H](C)CO)S(=O)(=O)c2ccc(C#CC3CC3)cc2O[C@H]1CN(C)C(=O)C1CC1	none
Cc1noc(C)c1NC(=O)N(C)C[C@@H]1Oc2ncc(C#CCC(C)C)cc2C(=O)N([C@H](C)CO)C[C@H]1C	none
COc1ccc(NC(=O)COC(=O)CCCc2c[nH]c3ccccc23)cc1	miR-122 inh 36
O=C(OCn1ncc(Cl)c(Cl)c1=O)c1ccccc1Cl	miR-122 inh 61.2
CC(=O)N(C)C[C@H]1Oc2cc(C#Cc3ccc(F)cc3)ccc2S(=O)(=O)N([C@H](C)CO)C[C@H]1C	miR-122 inh 37.1
C[C@H](CO)N1C[C@H](C)[C@@H](CN(C)C(=O)C2CCCCC2)Oc2ncc(C#CCc3ccccc3)cc2C1=O	none
C[C@@H]1CN([C@H](C)CO)C(=O)c2cc(C#CC3(O)CCCC3)cnc2O[C@H]1CN(C)C(=O)Cc1ccccc1	none
C/C=C/c1cnc2c(c1)C(=O)N([C@H](C)CO)C[C@H](C)[C@H](CN(C)C(=O)Nc1cccc(OC)c1)O2	none
C[C@H](CO)N1C[C@H](C)[C@@H](CN(C)Cc2cncnc2)Oc2cc(C#CC3CCCC3)ccc2S1(=O)=O	none
CCCNC(=O)N(C)C[C@H]1Oc2cc(C#CC(C)C)ccc2S(=O)(=O)N([C@H](C)CO)C[C@@H]1C	none
C[C@H](CO)N1C[C@H](C)[C@H](CN(C)CC2CC2)Oc2ncc(-c3cccc(C(=O)N(C)C)c3)cc2C1=O	none
COc1ccc(NS(=O)(=O)c2ccc3ccccc3c2)c2ncccc12	none
CC1CCCC(NC(=O)COC(=O)c2ccccc2NC(=O)c2ccco2)C1C (stereo not drawn)	none
Cc1noc(C)c1NC(=O)N(C)C[C@H]1Oc2ncc(C#CCC(C)C)cc2C(=O)N([C@@H](C)CO)C[C@@H]1C	none
CCCNC(=O)Nc1ccc2c(c1)OC[C@H](C)N(C)C[C@@H](C)[C@H](OC)CN(C)C2=O	none
C[C@H](CO)N1C[C@H](C)[C@H](CN(C)C(=O)c2ccccc2F)Oc2ncc(C#Cc3ccc(F)cc3)cc2C1=O	none
CN1C(=O)c2cc(NC(=O)C3CC3)ccc2OC[C@@H]2O[C@H](CC(=O)NCCN3CCCC3)CC[C@H]21	miR-122 inh 45.0
C[C@@H]1CN([C@H](C)CO)C(=O)c2cc(-c3ccncc3)cnc2O[C@H]1CN(C)C(=O)Cc1ccccn1	none
